Pol iota inh: inhibitors of human DNA polymerase iota; AID 588590; Pol iota fluorescent replication assay, 10 min; Q9UNA4; actives 1% (n = 390,000); Potency, µM (doses to about 115 µM), without a hit: top-dose activity, negative = inhibition, most hits filed as inhibitors
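Fluorescent replication assay read twice, at 0 min and 10 min after adding 50 nM (final) substrate. Enzyme (10 nM) and compounds were first incubated 15 min at room temperature; enzyme-free buffer wells were negative controls.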
FEN1 inhibitor: inhibitors of human flap endonuclease 1 | P39748 | Recombinant FEN1 flap cleavage, fluorescence, 15 min | Potency, µM (top dose mostly 114 µM), for the others: at the highest dose activity change, negative = inhibition, most hits filed as inhibitors | actives 0.35% (n = 390,000) | AID 588795; note: % is set by controls: 0 for no effect and ±100 for the full control effect; nearly all actives have a fitted effect of over 65% in size
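Steps: FEN1 (10 nM) dispensed; compound added by pin tool; 15 min at room temperature; substrate added to 50 nM final; reads at 0 min and 15 min; data normalized and fitted (four-parameter Hill).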
Pol kappa inh-1: blocks human DNA polymerase kappa activity. Q9UBT6. Potency, µM (series often up to 107 µM), without a hit: at the highest dose activity, negative = inhibition, most hits filed as inhibitors. AID 588579. actives 0.53% (n = 400,000). purified Pol kappa, fluorescent DNA synthesis assay, 10 min; note: % is set by controls: 0 for no effect and ±100 for the full control effect
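10 nM Pol kappa was preincubated with compounds for 15 min at room temperature. Reaction started with 50 nM (final) substrate. Fluorescence read kinetically at 0 and 10 min.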
Pol eta inh-1: DNA polymerase eta (human) inhibition. Potency, µM (highest dose often 114 µM), for the others: at the top dose activity change, negative = inhibition, hits mostly inhibitors. recombinant Pol eta, fluorescent DNA replication assay. actives 1.2% (n = 390,000). AID 588591; note: % is set by controls: 0 for no effect and ±100 for the full control effect
Target sequence (Q9Y253 whole entry, looked up): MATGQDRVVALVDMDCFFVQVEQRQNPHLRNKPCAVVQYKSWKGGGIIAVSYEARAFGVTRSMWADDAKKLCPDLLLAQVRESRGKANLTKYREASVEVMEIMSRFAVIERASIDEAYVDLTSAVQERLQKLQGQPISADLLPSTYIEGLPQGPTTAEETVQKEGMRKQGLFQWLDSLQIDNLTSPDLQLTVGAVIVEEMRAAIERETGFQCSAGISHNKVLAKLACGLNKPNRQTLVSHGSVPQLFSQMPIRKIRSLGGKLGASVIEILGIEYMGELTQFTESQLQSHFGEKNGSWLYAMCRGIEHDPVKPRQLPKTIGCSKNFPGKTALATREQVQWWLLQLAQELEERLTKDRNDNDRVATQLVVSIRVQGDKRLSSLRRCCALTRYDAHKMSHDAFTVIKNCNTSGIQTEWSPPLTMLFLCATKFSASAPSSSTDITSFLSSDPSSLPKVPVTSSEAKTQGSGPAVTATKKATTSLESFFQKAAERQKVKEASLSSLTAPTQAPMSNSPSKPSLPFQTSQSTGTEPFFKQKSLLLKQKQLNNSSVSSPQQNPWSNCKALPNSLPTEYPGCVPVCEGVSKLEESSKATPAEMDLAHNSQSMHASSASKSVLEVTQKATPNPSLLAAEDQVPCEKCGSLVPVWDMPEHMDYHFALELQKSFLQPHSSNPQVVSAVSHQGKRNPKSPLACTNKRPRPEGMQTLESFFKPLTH
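Pol eta at 10 nM preincubated with compounds 15 min at room temperature; reaction started with fluorescent substrate (50 nM final) and read kinetically at 0 and 10 min.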
Pol beta inh: blocks human DNA polymerase beta activity. actives 1.3% (n = 340,000). Potency, µM (top dose mostly 114 µM), for inactives: at the top dose activity change, negative = inhibition, usual class: inhibitors. Pol beta primer extension/strand displacement, fluorescence kinetic. P06746; note: % is set by controls: 0 for no effect and ±100 for the full control effect
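Reaction started by 50 nM substrate onto compound-treated Pol beta (10 nM, 15 min preincubation, room temperature); plates read at 0 min and 10 min. Normalized concentration-effect data fitted by four-parameter Hill equation.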
WRN inhibitor: WRN helicase (human) inhibition; Q14191; WRN helicase unwinding, fluorescent forked duplex, kinetic; Potency, µM (highest dose often 114 µM), for inactives: at the highest dose activity change, negative = inhibition, actives largely listed as inhibitors; actives 0.46% (n = 360,000); AID 651768; note: % is set by controls: 0 for no effect and ±100 for the full control effect; nearly all actives have a fitted effect of over 55% in size
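WRN at 20 nM final was preincubated with compound for 15 min at room temperature; reaction started with 100 nM forked duplex oligonucleotide carrying fluorophore and quencher plus 2 mM ATP (final). Unwinding followed kinetically by red fluorescence (ex 525/em 598 nm).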
Pol kappa inh-2: Pol kappa (human) inhibition, cherry-pick confirmation. shares compounds with Pol eta inh-1. purified Pol-kappa, fluorescent strand-displacement substrate. Potency, µM, usual class: inhibitors. actives 76% (n = 920). AID 720501
Pol eta inh-2: confirmation of human DNA polymerase eta inhibitors; shares compounds with Pol eta inh-1; Pol eta primer extension, TAMRA/BHQ fluorescence, 10 min; Potency, µM, actives largely listed as inhibitors; actives 64% (n = 2,600); AID 720502
Active calls of the source: *; ? = inconclusive; · = no result given; [ ] = another dose, or the depositor's remark. Most compounds without a hit are left out; they make up all but 2.4% or so of the library. Calls come from the whole dose curve; as a rule, active = well fitted curve in the direction sought with a large enough effect; inconclusive = small, poorly fitted or top-dose-only effect, or another doubt; inactive = no such curve, though single readings can be large; an effect the other way counts as inactive or inconclusive. Potency is the fitted concentration of half-maximal effect.

SMILES | Pol iota inh | FEN1 inhibitor | Pol kappa inh-1 | Pol eta inh-1 | Pol beta inh | WRN inhibitor | Pol eta inh-2 | others
COc1ccccc1NC(=O)Cc1coc2cc(C)ccc12 | 15.9% | -13.6% | 2.9% | -5.1% | 14.4% | 2.5% | ·
Cc1ccc(/C=c2\sc3nc(-c4cccnc4)nn3c2=O)cc1 | ? | 7.3% | -20.9% | 10µM* | ? | ? | ?
COc1ccccc1/C=C1\SC(=S)N(CCC(=O)Nc2ccc(C(=O)O)c(O)c2)C1=O | ? | ? | -33.6% | 35.5µM* | 79.4µM* | -10.7%[11.6 µM] | ? | Pol kappa inh-2=?
Cc1ccc(C(=O)N2CCc3cc(CNC(=O)CSc4ccccc4)ccc32)cc1 | 1.7% | -15.4% | -11.4%[60.1 µM] | -6.5% | -13.9% | · | ·
CC(C)C(NS(=O)(=O)c1ccccc1)C(=O)NC1CCCC1 (stereo unspecified) | ? | 0.4% | 9.9% | -2.5% | 56.1% | 3.6% | ·
Cc1cc(NC(=O)c2cc([N+](=O)[O-])cc([N+](=O)[O-])c2C)no1 | 56.2µM* | 14.4% | ? | 31.6µM* | ? | -17.4% | ?
N#Cc1c(NC(=O)c2ccncc2)sc2c1CCC2 | ? | ? | ? | 31.6µM* | 14.1µM* | ? | 75.7*
CNC(=O)c1c[nH]c2ccc(S(=O)(=O)Nc3cccc(Cl)c3C)cc2c1=O | ? | -8.7% | ? | ? | 31.6µM* | · | ? | Pol kappa inh-2=21.2*
O=C(CSc1c2c(nc3ccc(Cl)cc13)CCCC2)N1CCN(c2ccc(Cl)cc2)CC1 | -5.5% | 6.3% | 1.5% | -11.7% | -11.1% | · | ·
Cc1ccc(-n2[nH]c(C)c(/C=N/Nc3ccc([N+](=O)[O-])cc3[N+](=O)[O-])c2=O)cc1C | ? | -9.8% | -21.4% | 20µM* | -9.2% | ? | ?
Cc1ccccc1NC(=O)c1nc(S(=O)(=O)Cc2ccccc2F)ncc1Cl | -29.8% | -16.5% | -17.8% | · | · | · | ·
CC1(C)CC(=O)C2=C(C1)c1c(ccc3ccccc13)NC2c1cc([N+](=O)[O-])cc([N+](=O)[O-])c1O (stereo unspecified) | ? | ? | -35.7% | 28.2µM* | 44.7µM* | ? | ? | Pol kappa inh-2=47.4*
CC(C)C1Nc2ccc(C(=O)O)cc2C2C=CCC21 (stereo unspecified) | ? | ? | ? | 20µM* | 12.6µM* | 50.1µM* | 26.9*
CCN(CC)S(=O)(=O)c1cccc(C(=O)N/N=C/c2ccccc2OCC(=O)O)c1 | 25.5% | 1.0% | 0.0% | -2.8% | 1.8% | 0.8%[57.1 µM] | ·
COc1ccc(C)cc1NC(=O)CN1C(=O)CCc2cc(S(=O)(=O)N3CCOCC3)ccc21 | -0.5% | -2.4% | -1.1%[60.1 µM] | -18.3% | -0.5% | · | ·
Oc1c(Br)cc(C=Nc2ccc3nc(-c4ccccc4)[nH]c3c2)c(O)c1Br | ? | 39.8µM* | 50.1µM* | 14.1µM* | ? | ? | 30.1* | Pol kappa inh-2=9.47*
COc1ccc(N/C(N)=N/c2nc(C)cc(C)n2)c(OC)c1 | 27.5% | -11.7% | -0.4% | -5.8% | -11.5% | 22.3% | ·
CCCN1C(=O)C2(c3ccccc31)c1c(oc3ccccc3c1=O)C(=O)N2CCO (stereo unspecified) | 1.6% | 12.0% | -16.3% | -5.5% | -1.1% | · | ·
O=C(Nc1cccnc1)c1ccc(NS(=O)(=O)c2cc([N+](=O)[O-])ccc2Cl)cc1 | ? | -0.9% | -52.0% | 22.4µM* | ? | -10.1%[11.6 µM] | 75.7*
COc1cc2c3cc1Oc1c(OC)c(OC)cc4c1[C@@H](Cc1ccc(OC(=O)c5ccc([N+](=O)[O-])cc5)c(c1)Oc1ccc(cc1)C[C@@H]3N(C)CC2)N(C)CC4 | · | · | 11.8%[60.1 µM] | · | · | · | ·
CC1CCC(Nc2nc3c(-c4cccc(C(F)(F)F)c4)nnn3c3ccccc23)CC1 (stereo unspecified) | 26.4% | -3.6% | -10.8% | -32.3% | -1.8% | · | ·
Cc1ccnc(NS(=O)(=O)c2ccc(NC(=O)c3ccc(N4C(=O)CCC4=O)cc3)cc2)n1 | ? | -1.5% | ? | 8.91µM* | ? | ? | 67.5*
